SETD2 data for 40 molecules are collected here from paper PMC8159961, “Exploring protein hotspots by optimized fragment pharmacophores” (Nature Communications, 2021).

Molecules are shown by their SMILES. A number with no mark means an inactive call. No rule for the calls is given here.

Sequence of histone methyltransferase SET domain containing 2 (SETD2) (Q9BYW2 whole entry, looked up, the tested form may be a part): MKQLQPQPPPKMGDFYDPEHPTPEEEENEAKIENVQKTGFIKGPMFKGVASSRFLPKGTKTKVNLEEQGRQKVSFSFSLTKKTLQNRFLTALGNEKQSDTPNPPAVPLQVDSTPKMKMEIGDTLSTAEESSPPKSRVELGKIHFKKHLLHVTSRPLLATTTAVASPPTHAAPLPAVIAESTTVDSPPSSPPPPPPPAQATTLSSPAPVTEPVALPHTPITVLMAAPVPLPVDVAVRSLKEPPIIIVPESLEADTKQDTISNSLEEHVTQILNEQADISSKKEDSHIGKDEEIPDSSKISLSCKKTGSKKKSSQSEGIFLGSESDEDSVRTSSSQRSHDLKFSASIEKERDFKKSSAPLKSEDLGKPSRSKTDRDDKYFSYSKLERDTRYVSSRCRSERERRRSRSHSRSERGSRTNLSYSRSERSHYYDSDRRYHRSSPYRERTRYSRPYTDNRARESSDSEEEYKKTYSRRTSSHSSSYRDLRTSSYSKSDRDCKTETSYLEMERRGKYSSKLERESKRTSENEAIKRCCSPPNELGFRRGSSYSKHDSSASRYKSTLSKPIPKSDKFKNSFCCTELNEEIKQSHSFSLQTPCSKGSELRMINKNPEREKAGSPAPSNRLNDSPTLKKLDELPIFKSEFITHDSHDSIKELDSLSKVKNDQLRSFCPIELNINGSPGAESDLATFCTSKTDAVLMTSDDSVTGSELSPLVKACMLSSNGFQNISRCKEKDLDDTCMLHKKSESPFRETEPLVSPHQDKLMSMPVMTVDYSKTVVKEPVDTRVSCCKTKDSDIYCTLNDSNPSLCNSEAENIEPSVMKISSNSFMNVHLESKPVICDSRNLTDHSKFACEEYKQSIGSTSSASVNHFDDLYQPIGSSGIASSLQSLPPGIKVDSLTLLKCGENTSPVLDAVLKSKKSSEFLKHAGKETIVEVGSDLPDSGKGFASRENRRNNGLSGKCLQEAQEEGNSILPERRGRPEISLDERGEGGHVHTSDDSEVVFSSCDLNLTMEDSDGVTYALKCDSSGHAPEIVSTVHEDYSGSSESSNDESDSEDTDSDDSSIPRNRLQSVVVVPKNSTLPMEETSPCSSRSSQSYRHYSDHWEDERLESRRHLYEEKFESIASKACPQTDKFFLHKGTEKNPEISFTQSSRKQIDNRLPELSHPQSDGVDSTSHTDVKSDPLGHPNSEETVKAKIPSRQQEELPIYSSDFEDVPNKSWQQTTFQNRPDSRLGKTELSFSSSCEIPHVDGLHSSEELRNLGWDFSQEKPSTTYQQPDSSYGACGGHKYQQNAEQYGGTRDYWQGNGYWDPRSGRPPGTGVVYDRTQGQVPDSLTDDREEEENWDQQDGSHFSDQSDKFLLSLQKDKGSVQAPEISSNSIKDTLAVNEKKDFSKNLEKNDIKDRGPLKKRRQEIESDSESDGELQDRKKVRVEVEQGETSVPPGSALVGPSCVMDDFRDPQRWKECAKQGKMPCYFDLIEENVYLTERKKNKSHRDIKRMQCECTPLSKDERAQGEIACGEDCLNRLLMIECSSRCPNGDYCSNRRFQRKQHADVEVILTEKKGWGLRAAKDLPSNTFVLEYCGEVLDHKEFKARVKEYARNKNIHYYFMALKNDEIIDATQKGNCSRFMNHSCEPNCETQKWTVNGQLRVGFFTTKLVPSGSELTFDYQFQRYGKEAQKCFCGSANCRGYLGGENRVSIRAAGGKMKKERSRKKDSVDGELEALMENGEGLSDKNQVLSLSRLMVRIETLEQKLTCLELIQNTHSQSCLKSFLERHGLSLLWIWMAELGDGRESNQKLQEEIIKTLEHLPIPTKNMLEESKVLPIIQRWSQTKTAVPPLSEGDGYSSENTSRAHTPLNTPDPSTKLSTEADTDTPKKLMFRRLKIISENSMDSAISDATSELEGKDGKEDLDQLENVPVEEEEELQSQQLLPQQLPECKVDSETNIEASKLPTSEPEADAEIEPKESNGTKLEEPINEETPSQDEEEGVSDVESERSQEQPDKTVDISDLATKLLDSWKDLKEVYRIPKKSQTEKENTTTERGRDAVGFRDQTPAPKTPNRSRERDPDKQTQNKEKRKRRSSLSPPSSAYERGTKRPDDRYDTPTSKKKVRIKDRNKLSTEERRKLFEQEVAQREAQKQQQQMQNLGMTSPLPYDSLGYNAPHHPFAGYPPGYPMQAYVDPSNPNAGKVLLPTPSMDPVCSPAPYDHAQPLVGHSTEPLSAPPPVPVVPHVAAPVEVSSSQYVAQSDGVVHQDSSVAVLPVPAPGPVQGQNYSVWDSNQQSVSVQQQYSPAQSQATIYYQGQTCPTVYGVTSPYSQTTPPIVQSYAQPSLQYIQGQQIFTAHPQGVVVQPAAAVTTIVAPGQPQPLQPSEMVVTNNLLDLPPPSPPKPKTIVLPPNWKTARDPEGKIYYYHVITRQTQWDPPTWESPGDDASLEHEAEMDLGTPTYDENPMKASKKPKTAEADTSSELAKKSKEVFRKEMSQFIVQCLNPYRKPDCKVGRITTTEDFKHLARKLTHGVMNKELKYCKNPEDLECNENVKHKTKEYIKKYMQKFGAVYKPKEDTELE

The target in this assay is histone methyltransferase SET domain containing 2 (SETD2) (Homo sapiens, UniProt Q9BYW2). Description: primary screen, binary call; higher = more effect of the substance. As for the experimental part:
The Chemiluminescence assay evaluates SETD2 specific tri -methylation activity towards histone H3K36. The kit consist s of recombinant SETD2, S-adenosylmethionine and a specific H3K36me3 antibody and was performed according to the manufacturer’s protocol (Catalo g- No. 52060, https://bpsbioscience.com/setd2 -chemiluminescent-assay-kit-52060). Values were blank corrected and normalized . Enzymatic activities were calculated relative to the positive control of the kit (full enzymatic activity) and to the known SET doma in inhibitor Sinefungin28 used as negative control (complete enzymatic activity inhibition). Compounds used were diluted in DMSO.
As to `COc1cccc(NC2=NCCCCC2)c1`, the SETD2 was 0.
With `c1ccc2c(N3CCNCC3)ccnc2c1`, the SETD2 is 0.
Consider `CC(=O)c1ccc2c(c1)CNCC2`, for which the SETD2 was 0.
With `CS(=O)(=O)c1ccc(OC(F)(F)F)cc1` the figure was 0; with `Cc1ccc(-c2ccc(O)cc2)cc1`, 0; with `CN(C)c1cc(CN)ccn1`, 0.
As for `Cc1cc(C)c2c(=O)[nH]n(C)c2n1`, the figure is 0; as for `Cc1nccn1Cc1cccc(C#N)c1`, 0.
Turning to `Clc1ccc2nnnn2n1`, the SETD2 was 0.
As for `FC1(F)CNCC(F)(F)O1`, the figure is 0; as for `c1ccc2sc(N3CCNCC3)nc2c1`, 0.
With `O=c1[nH]c2c(s1)CCC2` the figure was 0; with `O=C(O)C1CCCN(C(=O)N2CCCC2)C1` (stereo not shown), 0; with `Cc1nc(-c2ccccc2)cs1`, 0.
As for `c1ccc(Nc2nncs2)cc1`, the figure is 0; as for `O=C1NC(=O)C2(CCc3ccccc32)N1` (stereo not shown), 0.
`O=C(c1ccccc1)N1CCC(CO)CC1`: the SETD2 was 0.
With `Cc1cc(N)no1` the figure was 0.
As for `O=C(CN1CCNCC1)c1ccccc1`, the figure is 0.
As for `Fc1ccc(CC2CCCNC2)cc1` (stereo not shown), the figure is 0; as for `O=C1CC(CSc2ccc(Cl)cc2)=NN1`, 0.
Turning to `N#CC1CCS(=O)(=O)C1` (stereo not shown), the SETD2 was 0.
As for `CC(CN)N1CCc2sccc2C1` (stereo not shown), the figure is 0; as for `CN1CC(=O)NC1=O`, 0; as for `CC(=O)c1ccc2c(c1)CCCN2`, 0.
For the molecule `Cn1c(N)nc2ccccc21`, the SETD2 was 1 (active).
As for `O=C(c1ccccc1F)N1CCNCC1`, the SETD2 is 0.
As for `O=C1CCC(=O)N(c2ccccc2)N1`, the figure is 0; as for `CS(=O)(=O)Nc1ccc(C(=O)O)cc1`, 1 (active); as for `Cc1cnc(C(F)(F)F)cn1`, 0.
With `O=C1CCN(c2ccccn2)CC1` the figure was 0; with `N#Cc1ccc(C(=O)N2CCOCC2)cc1`, 0.
With `O=C(O)c1cnc(-c2ccccc2)s1`, the SETD2 is 0.
With `O=C(O)CC1CCC(=O)N1` (stereo not shown) the figure was 0; with `O=C(O)c1cccc(Nc2ncccn2)c1`, 0; with `Cc1ccc(CCNc2ccccc2)cn1`, 0.
For the molecule `COc1ccccc1C1CCNCC1`, the SETD2 was 0.
As for `N#Cc1ccc2ncsc2c1`, the figure is 0.
As for `N#CCCN1CCc2ccccc21`, the figure is 0; as for `Cn1nc(C(F)(F)F)cc1O`, 0.
